Compounds with a hit are over-represented: about 21% of the library has one in this group of screens.
CHX counter: counter-screen hit for Shiga toxin inhibitors, cycloheximide | cell reporter, cycloheximide protein synthesis inhibition counterscreen | max response, % | 300,000 tested, 12% active | AID 2314; in the data active = max response mostly above about 13%, no sharp cut-off; inactive = mostly below about 14%; note: read at 38.3 µM for the half of the compounds with a filed dose; 0% is about no effect
Pf growth 96h: inhibits malaria parasite growth, 96 h; 320,000 tested, 6.9% active; P. falciparum luciferase reporter growth, 96 h; Potency, µM (top dose mostly 28.7 µM), without a hit: at the top dose activity change, negative = inhibition, usual class: inhibitors; note: potency is the fitted concentration of half-maximal effect; % is set by controls: 0 for no effect and ±100 for the full control effect
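Compounds incubated with erythrocytes infected by luciferase-expressing P. falciparum (2% hematocrit, 0.05% parasitemia final) for 96 hours, 37 C in 5% CO2. Growth inhibition scored as decreased luciferase luminescence.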
Shiga toxin inh: inhibitors of Shiga toxin in Vero cells; AID 2315; inhibition, % at 38.7 µM; Vero cells, Shiga toxin protein synthesis inhibition reporter; 290,000 tested, 9.2% active; in the data active = inhibition mostly above about 28%, no sharp cut-off; inactive = mostly below about 43%; note: 0% is about no effect
Pf growth 48h: inhibits P. falciparum growth in the first generation, 48 h | AID 504832 | Potency, µM (top dose mostly 28.7 µM), for the others: at the highest dose activity change, negative = inhibition, usual class: inhibitors | P. falciparum luciferase growth in erythrocytes, 48 h | 310,000 tested, 5.9% active; note: potency is the fitted concentration of half-maximal effect; % is set by controls: 0 for no effect and ±100 for the full control effect
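Erythrocytes infected with P. falciparum carrying an integrated firefly luciferase reporter (2% hematocrit, 0.1% parasitemia final) were exposed to compounds in RPMI 1640 with 0.5% Albumax at 37 C, 5% CO2. Growth inhibition was scored as reduced luminescence.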
NS1 function inh: inhibitors of influenza NS1 protein function; Potency, µM (titrated, usually from 46.1 µM), for the others: top-dose activity, positive = more growth; 270,000 tested, 0.4% active; AID 2326; calls by dose curve; note: potency is the fitted concentration of half-maximal effect; actives are rising curves; nearly all actives have a fitted effect of over 50% in size
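Compounds were scored for reversing the slow growth caused by influenza A NS1 in S. cerevisiae, measured by optical density at 600 nm. Assay medium contained 2% galactose at pH 6.0; NS1-free yeast of the same strain were the positive control.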
Sm TGR block: inhibitors of Schistosoma mansoni thioredoxin glutathione reductase. Q962Y6. purified TGR, DTNB reduction, TNB absorbance 405 nm. Potency, µM (series often up to 114 µM), inactives show at the highest dose activity change, negative = inhibition, actives largely listed as inhibitors. 360,000 tested, 3% active. AID 485364; note: potency is the fitted concentration of half-maximal effect; % is set by controls: 0 for no effect and ±100 for the full control effect; nearly all actives have a fitted effect of over 60% in size
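First, TGR (20 nM dispensed) and NADPH were mixed with compound. Second, a 15 min room-temperature incubation followed. Third, further NADPH and then DTNB were added to start the reaction. Finally, TNB absorbance was monitored kinetically.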
Starred values were filed as active, the others as inactive; ? = inconclusive; / = no result shown; + = active, no number; ! = a repeat was not active; [ ] = remark or other dose. Unless noted, calls come from the whole dose curve; as a rule, active = well fitted curve in the direction sought with a large enough effect; inconclusive = small, poorly fitted or top-dose-only effect, or another doubt; inactive = no such curve, though single readings can be large; an effect the other way counts as inactive or inconclusive.

SMILES	CHX counter	Pf growth 96h	Shiga toxin inh	Pf growth 48h	NS1 function inh	Sm TGR block
O=C(NCCc1cccs1)C1CC(c2ccccc2[N+](=O)[O-])=NO1 (stereo unspecified)	16*	39%	74*	18%	1%	11%
c1ccc(C2CSc3ccccc3N2)cc1 (stereo unspecified)	64*	163%	102*	152%	3%	-13%
COc1ccccc1CNc1ncnc2c1cnn2-c1ccccc1	31*	-10%	43*	7%	-43%	-11%
Cc1ccc(-n2c(SCC(=O)Nc3cccc(Cl)c3)nc3n[nH]c(C)c3c2=N)cc1	/	/	/	/	/	4%
COc1ccc(-c2noc(CCC(=O)NC3CCCCCC3)n2)cc1	18	?	13	-9%	-14%	0%
COC(=O)Nc1[nH]ncc1[N+](=O)[O-]	2	41%	23	11%	2%	-1%
CCOc1ccc(NC(=O)c2ccccc2CO)cc1	31*	/	39	/	-17%	-24%
Fc1ccc(-n2ncc3c(N4CCN(Cc5ccccc5)CC4)ncnc32)cc1	/	/	/	/	/	2%
COc1ccc(CC(=O)Nc2ccc(-c3ccc4nnc(C)n4n3)cc2)cc1OC	-1	-36%	-2	-18%	-7%	3%
CCOc1cc(CNc2ccc3c(c2)OCCO3)cc(Br)c1OCC	28*	2.1µM*	67*	1.9µM*	13%	-11%
COc1cc(-c2nnc(NC(=O)CCS(=O)(=O)c3ccccc3)o2)cc(OC)c1OC	/	-5%	/	-6%	/	28µM*
Cc1ccc2nc(SCC(=O)N3CCCCC3)nc(=O)n2c1	/	-33%	/	13%	/	5%
Cc1nc2ccccc2nc(=O)c1NNc1ccccc1	20*	6.7µM*!	23*	87%	-3%	-3%
CCOc1ccccc1CNC(=O)c1cc2oc3ccccc3c2n1CC	13	1.2µM*	-16	/	10%	9%
CCCc1[nH]c(=O)c(C#N)c2c1COC(C)(C)C2	-4	1.7µM*	-12	/	1%	2%
CCOC(=O)c1c(NC(=O)CSc2nc3ccc(C)cc3[nH]2)sc2c1CC(C)(C)NC2(C)C	/	4.7µM*	/	4.7µM*	/	6%
Cc1nn(C)cc1CNC(=O)Nc1cccc(Cl)c1	67*	88%	90*	/	5%	-1%
CC(C)(C)C1CCC2(CC1)NC(=S)N(c1ccccc1)N2 (stereo unspecified)	24*	?	42*	?	-7%	-19%
NC(=O)c1cc2ccc(O)cc2oc1=NCc1ccccc1	16*	-4%	-5	13%	-51%	-20%
CCCCc1[nH]c(=O)c(C#N)c2c1CSC(C)(C)C2	-2	-6%	-18	9%	18%	32µM*
CCc1cccc(N(C(=O)c2csnn2)C(C(=O)NC2CCCCC2)c2cccnc2)c1 (stereo unspecified)	2	?	-6	-26%	2%	5%
Cc1cc(O)cc2c1O[C@](C)(CCC[C@H](C)CCC[C@H](C)CCCC(C)C)CC2	-1	-19%	5	-16%	/	/
COc1ccccc1CNc1ccc(N2CCCCC2)cc1	24	?	45	?	-8%	10µM*
COc1cccc(NC(=O)Nc2cccc(C)n2)c1	53*	?	92*	109%	-8%	-2%
COc1ccc(-n2cnnc2SCc2ncc(-c3ccccc3)o2)cc1	8	?	-14	0%	-4%	?
Cc1cccn2c(Nc3ccc4c(c3)OCCO4)c(-c3ccc(Br)o3)nc12	/	/	/	/	/	-21%
O=C(CSc1ncccc1C(=O)O)NC12CC3CC(CC(C3)C1)C2	-4	-5%	-4	-25%	/	2%
CCc1ccccc1NC(=O)Cn1c(=O)n(Cc2ccco2)c(=O)c2ccccc21	/	/	/	/	/	0%
CC(=O)c1ccc(S(=O)(=O)N2CCn3cccc3C2c2ccccc2F)cc1 (stereo unspecified)	/	/	/	/	/	-32%
